Drawing on PubChem BioAssay AID1259343 (VanderVen Lab, College of Veterinary Medicine, Cornell …, 2017), this text covers inhibition for 103 compounds.

Among all 6,200 compounds or so, about 2,900 (47%) were called active. Cut-off read from the data, not from the text of the source: active = inhibition above about 50%; inactive = the rest. So high a share suggests a set chosen from earlier hits. Some of the results follow.

A short description of the assay: Mycobacterium tuberculosis growth inhibition, primary screen (AID 1259343). The note with it: inhibition: at 10 µM, hits give high values; outcome: 10 uM.
For the compound `CN1C(=CC=NN=c2sc3ccccc3n2C)C(C)(C)c2ccccc21`, the inhibition was 4.19% (inactive).
For the compound `CC(C)OC(=O)c1cn(-c2ccc(F)cc2)c(=O)c2ccccc12`, the inhibition is 80.8% (active).
Take `CCCc1cc(=O)[nH]c(-n2nc(C)cc2NC(=O)CCc2ccccc2)n1`: the inhibition was -14.3% (inactive).
On to `O=c1cc(CNc2cccc(F)c2)nc2sc3c(n12)CCCC3`, for which the inhibition was 30.1% (inactive).
Regarding `COc1ccc(C(=O)C2CCCN(Cc3nc(-c4ccc(F)cc4)cs3)C2)c(OC)c1` (stereo not drawn), the inhibition was 31.3% (inactive).
As to `CC1CCCC(NC(=O)c2cc3c(s2)CSC3)C1C` (stereo not drawn), the inhibition is 55.5% (active).
As to `O=c1ccc(-c2ccc(Br)cc2)nn1Cc1cccc(F)c1`, the inhibition is -4.34% (inactive).
With `CN(Cc1ccc(-c2ccc(Cl)cc2)o1)C(=O)CCl` the figure was 90.9% (active); with `CC(=NNC(N)=S)C12CC3CC(CC(C3)C1)C2`, 14.6% (inactive); with `Cc1ncc(CN(C)C(=O)c2ccc(Cl)c(Cl)c2O)s1`, 45.2% (inactive).
`CCOC(=O)CSc1nnc(Nc2ccc(C)cc2)s1`: the inhibition is -19.5% (inactive).
For the compound `c1ccc(CCNc2nc(-c3ccco3)nc3ccccc23)cc1`, the inhibition was 8.49% (inactive).
On to `Cc1noc(CNC(C)(C)Cc2ccc(Br)cc2)n1`, for which the inhibition was -9.14% (inactive).
Take `CCOc1ccc(/C=N\Nc2nc(-c3ccc(OC)c(OC)c3)cs2)cc1`: the inhibition was 79.8% (active).
Next, `c1ccc2c(NCCNc3ncnc4ccccc34)cccc2c1`: 69.3% (active); `Cc1cn2c3c(=O)n(CC(=O)C(C)(C)C)c(=O)n(C)c3nc2n1C1CCCC1`: -30.1% (inactive).
For `CCOc1ccc(Oc2ccc(S(=O)(=O)NC(C)CC#N)cc2)cc1` (stereo not drawn), the inhibition is 39.1% (inactive).
For `O=C(c1cnn2ccccc12)N1CCCC(CCc2cccc(C(F)(F)F)c2)C1` (stereo not drawn), the inhibition is 93.1% (active).
With `Nc1ccc2oc(CCc3ccccc3)nc2c1`, the inhibition was 33% (inactive).
For the compound `N#Cc1cccc(CN2CCN3C(C(=O)NCCCc4ccccc4)=COC3=NC2=O)c1`, the inhibition is 89.4% (active).
`O=C(NCc1ccccc1)c1cccc(OC2CCN(C3Cc4ccccc4C3)CC2)c1`: the inhibition was 82.7% (active).
Turning to `O=S(=O)(NCC1CCC(c2ccccc2)CC1)C1CCOCC1` (stereo not drawn), the inhibition is -0.68% (inactive).
Turning to `Cc1ccc(CN(C)Cc2nc(-c3ccc4c(c3)OCO4)no2)o1`, the inhibition was 90.8% (active).
Turning to `Cc1oc(-c2cc3c(cc2Cl)OCO3)nc1CN1CCCC1c1ccc(F)cc1` (stereo not drawn), the inhibition was 19.7% (inactive).
`Cc1cc(NC(=O)C23CC4CC(CC(C4)C2)C3)n(-c2nc3c(c(=O)[nH]2)CCC3)n1`: the inhibition was 101% (active).
Regarding `COc1cccc(-c2cnnc(NCc3ccccc3OC)n2)c1`, the inhibition is 21.6% (inactive).
With `Cc1ccc(-c2csc(C=Cc3c(C)noc3C)n2)cc1` the figure was 43.6% (inactive); with `CCc1cc(=O)[nH]c(-n2nc(C)cc2NC(=O)c2cccs2)n1`, -29.6% (inactive).
Turning to `C(=NNc1ccccc1)c1c[nH]c2ccccc12`, the inhibition is 52% (active).
Turning to `N#Cc1cccc(NC(=O)NCc2cc(F)cc(F)c2)c1`, the inhibition is -9.78% (inactive).
Consider `Cc1c(C(=O)N2CCC(C(N)=O)CC2)nnn1-c1nc(-c2ccccc2)cs1`, for which the inhibition was 20.4% (inactive).
With `c1cc(NC2CCCCCCC2)cc(-n2ccnc2)c1` the figure was 56% (active).
Consider `Clc1cccc(C2CCN(Cc3nc(COc4ccccc4)no3)C2)c1` (stereo not drawn), for which the inhibition was 92.9% (active).
`O=C1CSC(=NN=Cc2cc(Br)ccc2O)N1`: the inhibition is 102% (active).
Turning to `Cc1c(C(=O)O)cnn1-c1ccc(Br)cc1`, the inhibition was 39.2% (inactive).
With `O=C(C1COc2ccccc2O1)N1CCc2onc(-c3cccc(F)c3)c2C1` (stereo not drawn) the figure was 10.6% (inactive).
For `Cc1cc(NC(=O)C(C)Oc2ccccc2)n(-c2nc3c(c(=O)[nH]2)CCC3)n1` (stereo not drawn), the inhibition was 100% (active).
Regarding `S=C(NCC1COc2ccccc2O1)NC1CC2CCC1C2` (stereo not drawn), the inhibition is -18.9% (inactive).
On to `CN(Cc1ccc(Br)s1)C(=O)c1ccccc1O`, for which the inhibition was 89.5% (active).
As to `O=C(C=Cc1cccs1)NC1CCCC1`, the inhibition was 21.5% (inactive).
With `CCCCc1oc2ccccc2c1C(=O)c1cc(I)c(OCCN(CC)CC)c(I)c1` the figure was 77% (active); with `O=S(=O)(NN=C1c2ccccc2-c2ccccc21)c1ccccc1`, -15.8% (inactive).
Next, `O=C(Cc1ccccc1Cl)NCc1cc(F)cc(F)c1`: 24% (inactive); `c1ccc(CCCc2nnnn2CC2CCOC2)cc1` (stereo not drawn): 65.2% (active); `CC(C)(CNC(=O)C1Cc2cc(F)ccc2O1)C1CCCCO1` (stereo not drawn): 14.4% (inactive).
As for `COc1cccc(-c2ccc(NC(=O)C3CCCN(C(=O)c4ccoc4)C3)cc2)c1` (stereo not drawn), the inhibition entry is “inactive”.
Next, `NC(Cc1ccccc1)c1csc(Nc2cc(Oc3ccccc3)ncn2)n1` (stereo not drawn): “inactive”; `Oc1c(C(c2ccncc2)N2CCOCC2)cc(Cl)c2cccnc12` (stereo not drawn): 101% (active).
Next, `Cc1cc(NC(=O)c2ccccc2C)n(-c2nc(C)c(C)c(=O)[nH]2)n1`: -21.7% (inactive).
On to `CCN=c1scc(-c2ccc(C)c(C)c2)n1N=Cc1cccnc1`, for which the inhibition was -8.38% (inactive).
`CCOC(=O)/C=C/c1c([N+](=O)[O-])sc(Br)c1Br`: the inhibition was 103% (active).
Take `C=CCc1c(C)nc2c(-c3ccccc3)cnn2c1NCCN(C)C`: the inhibition result is “inactive”.
With `CCOC(=O)CNC(=O)CSc1ncnc2c1nnn2-c1ccc(OC)cc1`, the inhibition was -7.53% (inactive).
Regarding `Cc1ccc(C)c2[nH]c(=O)c(CCNC(=S)NCCc3ccccc3)cc12`, the inhibition was 51.5% (active).
Regarding `Cc1noc(-c2ccc(C(=O)NCCC(C)C)cc2)n1`, the inhibition was -1.14% (inactive).
As to `N#Cc1c(N=CN2CCCCCC2)sc2c1CCCC2`, the inhibition was 99% (active).
Turning to `CC(=O)c1ccc(OC(=O)COc2cccc(OCCC(C)C)c2)cc1`, the inhibition was 67.6% (active).
Regarding `Fc1ccc(NN=Cc2c[nH]c3ccccc23)c(F)c1`, the inhibition is 90.6% (active).
With `N#Cc1c(-c2ccc(Br)cc2)csc1N1CCCCC1`, the inhibition was 38.9% (inactive).
Take `CN(Cc1csc(-c2cccs2)n1)c1ccc(-c2nccn2C)nn1`: the inhibition was 68.3% (active).
For the compound `COc1ccc(F)cc1C(=O)C1CCCN(C(=O)Nc2ccc(SC)cc2)C1` (stereo not drawn), the inhibition is 2.1% (inactive).
Next, `CC(=NNC(=S)NC(C)C)c1cccs1`: 104% (active); `Cc1ccc2oc(-c3ccc(C)c(N)c3)nc2c1`: 37.6% (inactive); `COC(=O)c1sccc1NC(=O)C=Cc1cccs1`: 81.4% (active).
`Oc1c(N=Nc2ccc3c(c2)OCCO3)sc2ccccc12`: the inhibition is 38.8% (inactive).
As to `CC(c1ccccc1)N1CCN(c2ccc([N+](=O)[O-])cc2)CC1` (stereo not drawn), the inhibition was 56.5% (active).
As to `C=CCNC(=S)Nc1ccc(SC(F)F)cc1`, the inhibition is 53.4% (active).
Take `COc1cccc(-c2cc(CC(=O)N3c4ccccc4CC3C)no2)c1` (stereo not drawn): the inhibition was 38.3% (inactive).
Consider `CC1(C)C(C=C(Cl)Cl)C1C(=O)OCc1cccc(Oc2ccccc2)c1` (stereo not drawn), for which the inhibition was -12.7% (inactive).
For `O=C(COc1cccc(Cl)c1)N1CCC(CCc2ccc3c(c2)OCO3)CC1`, the inhibition is 43.2% (inactive).
On to `Oc1ccccc1OCc1nc2ccccc2s1`, for which the inhibition was 54.7% (active).
Next, `CN(Cc1nc(COc2ccccc2)no1)CC1Cc2ccccc2O1` (stereo not drawn): 53.6% (active); `COc1cc(C=NOCc2cccc3ccccc23)ccc1OC(F)F`: 52.4% (active); `CC(NC(=O)c1cccnc1N1CCCCC1)c1ccc(C#N)cc1` (stereo not drawn): 4.4% (inactive).
`COC(=O)C(C)Sc1ncnc2sc(C)c(C)c12` (stereo not drawn): the inhibition is -21% (inactive).
Turning to `O=C(c1ccc(C(F)(F)F)c(F)c1)N1CCC(Cc2ccc(-n3cccc3)cc2)CC1`, the inhibition was 63.9% (active).
Next, `CCCc1ncc(CN2CCCC(C(=O)Nc3ccc(-c4cccc(OC)c4)cc3)C2)cn1` (stereo not drawn): 68.2% (active); `c1ccc(OCCSc2nnc3sc4ccccc4n23)cc1`: 40.3% (inactive); `Oc1ccc(C=Nn2c(-c3ccco3)csc2=Nc2ccc(F)cc2F)c(O)c1`: 6.26% (inactive).
`O=C(NCCc1cc(Cl)cc(Cl)c1)c1ccc2c(c1)COCO2`: the inhibition was 25.3% (inactive).
On to `Cc1ccc(NC(=O)CNC(=O)c2ccccc2)cc1C`, for which the inhibition was -8.08% (inactive).
Take `COc1cccc(C(=O)Nc2ccc(S(=O)(=O)C(F)F)cc2)c1`: the inhibition was -1.65% (inactive).
Next, `CCOC(=O)c1c(CC(C)C)csc1NC=C(C#N)C#N`: 100% (active); `CCC(CC)C(=O)Nc1cc(-c2cccs2)nn1-c1nc(C)c(C)c(=O)[nH]1`: -21.5% (inactive); `C=CCc1ccc(OCCCCn2cnc3ccccc32)c(OC)c1`: 61.1% (active).
As to `CC[C@@H](C(=O)[C@@H](C)[C@@H](O)[C@H](C)[C@@H]1O[C@@H]([C@@H](CC)C(=O)O)CC[C@@H]1C)[C@H]1OC2(C=C[C@@H](O)[C@]3(CC[C@@](C)([C@H]4CC[C@](O)(CC)[C@H](C)O4)O3)O2)[C@H](C)C[C@@H]1C` (stereo partly drawn), the inhibition was 100% (active).
As to `COc1cccc(CC2(C(=O)O)CCN(c3ccc(Cl)cn3)CC2)c1`, the inhibition is 90.8% (active).
On to `Cc1ccc(NC(=O)c2cc3c(C(F)(F)F)cc(=O)[nH]c3o2)c(Cl)c1`, for which the inhibition was 101% (active).
With `CSc1ccc(NC(=O)c2cn[nH]n2)cc1Cl` the figure was 95.5% (active).
Take `C/C(=C\c1cc(Cl)ccc1O)CN1CCN(c2ncc(F)cn2)CC1`: the inhibition was 37.7% (inactive).
As to `CCN(CC)c1ccc(/C=C2\SC(=S)N(NC(=O)c3ccc(OC)cc3)C2=O)cc1`, the inhibition was 8.8% (inactive).
On to `Cc1cccc(-c2ccc(NC(=O)C3CCN(C(=O)c4ccc(F)cc4)CC3)cc2)c1`, for which the inhibition was 81.5% (active).
Regarding `FC(F)(F)c1cccc(N2CCC(N=Cc3ccccc3C(F)(F)F)=N2)c1`, the inhibition was 50.2% (active).
With `COc1ccc(NC(=O)C(C)n2cccn2)cc1Cl` (stereo not drawn) the figure was 8.88% (inactive).
`O=C(O)c1cc(-c2ccccc2Cl)nc2cc(-c3ccccc3)nn12`: the inhibition was 96.6% (active).
Turning to `CC(NC(=O)COc1ccc(C(F)(F)F)cc1)c1cccc(F)c1` (stereo not drawn), the inhibition was 9.32% (inactive).
For `COc1cc(NC(=O)CSc2ncnc3c2cnn3C)cc(OC)c1`, the inhibition was 35.5% (inactive).
Turning to `CC(C)Oc1ccc(Nc2nccc3[nH]c(-c4ccccc4)cc23)cc1`, the inhibition is 92.6% (active).
With `CNC(=O)c1ccc(-c2cccc(-n3cccn3)c2)s1` the figure was 91.2% (active); with `COc1cc(OC)nc(Nc2nc(C(N)Cc3ccc(F)cc3)cs2)n1` (stereo not drawn), 71.1% (active); with `NC(=O)c1ccccc1OCc1ccccc1C(F)(F)F`, 42.9% (inactive).
Take `O=S(=O)(Nc1ccccc1I)c1ccc(C(F)(F)F)cc1`: the inhibition was 41.5% (inactive).
As for `CC(C)Cc1cc(C(=O)N2C[C@@H]3[C@H](C2)[C@H]2CC[C@@H]3O2)on1`, the inhibition is 83.1% (active).

A word on the inhibition: it is the relative decrease from the control value, in per cent.
